High-throughput results from PubChem BioAssay.
This is a sample that favours compounds with a hit; in the whole collection about 11% have one here.
PLK1 PBD block – inhibitors of human PLK1 polo-box domain binding; P53350; Plk1 PBD binding of FITC phosphopeptide, fluorescence polarization; Potency, µM, usual class: inhibitors; hit rate 2.8% among 360,000; AID 720504; note: series mostly up to about 57 µM; nearly all actives have a fitted effect of over 65% in size
VDR inhibitor – blocks the human vitamin D receptor | hit rate 0.93% among 400,000 | AID 504847 | VDR-SRC2-3 peptide fluorescence polarization, 2 h | Potency, µM, most hits filed as inhibitors
Target sequence (P11473 whole entry, looked up): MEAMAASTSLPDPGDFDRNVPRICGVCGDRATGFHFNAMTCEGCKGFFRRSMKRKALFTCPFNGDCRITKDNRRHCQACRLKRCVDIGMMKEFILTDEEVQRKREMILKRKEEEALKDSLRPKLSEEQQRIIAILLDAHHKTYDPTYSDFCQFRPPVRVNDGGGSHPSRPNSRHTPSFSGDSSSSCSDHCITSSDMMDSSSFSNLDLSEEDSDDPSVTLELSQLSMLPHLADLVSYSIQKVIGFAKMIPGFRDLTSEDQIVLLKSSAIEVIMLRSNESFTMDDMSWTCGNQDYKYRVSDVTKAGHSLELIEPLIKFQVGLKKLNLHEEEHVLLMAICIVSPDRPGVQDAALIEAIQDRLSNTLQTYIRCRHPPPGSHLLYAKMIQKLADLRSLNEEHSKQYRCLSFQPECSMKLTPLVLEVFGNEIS
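Fluorescence polarization assay of small-molecule disruption of VDR binding to coregulator peptide SRC2-3. Compounds and controls pin-transferred, then read after 2 h incubation at ambient room temperature.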
BAZ2B block – inhibitors of human BAZ2B bromodomain | Q9UIF8 | AlphaScreen BAZ2B-H3K14Ac peptide displacement | Potency, µM (top dose mostly 114 µM), usual class: inhibitors | hit rate 4.4% among 360,000 | AID 504333; note: nearly all actives have a fitted effect of over 60% in size
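BAZ2B 50 nM plus b-H3(5-23)K14Ac 50 nM, PBS pH 7.4/0.01% Tween-20, 30 min RT; compound added (max 110 uM), 30 min RT; streptavidin donor/Ni-chelate acceptor beads 10 ug/mL final, 20 min dark; AlphaScreen read.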
JMJD2A Tudor – JMJD2A Tudor domain (human) inhibition; hit rate 4.4% among 390,000; Potency, µM (titrated, usually from 114 µM), hits mostly inhibitors; AlphaScreen JMJD2A-Tudor / H3K4me3 peptide binding; note: nearly all actives have a fitted effect of over 50% in size
G9a block – inhibitors of human histone lysine methyltransferase G9a; Q96KQ7; G9a H3K9 monomethylation, AlphaScreen, 2 h; Potency, µM (titrated, usually from 102 µM), most hits filed as inhibitors; hit rate 8.8% among 350,000; AID 504332; note: nearly all actives have a fitted effect of over 75% in size
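Methyltransferase reactions run at room temperature for 2 h (20 nM enzyme, 500 nM biotin-H3K9 peptide, 20 uM SAM) after a 15 min compound preincubation; product detected by AlphaScreen beads and anti-H3K9me1 antibody.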
HP1b chromo inh – blocks HP1-beta chromodomain binding to methylated histone tails; AID 540317; P83916; hit rate 0.56% among 390,000; AlphaScreen HP1-beta / biotin-H3K9me3 peptide binding; Potency, µM (doses to about 114 µM), usual class: inhibitors; note: nearly all actives have a fitted effect of over 70% in size
Target sequence (P83916 whole entry, looked up): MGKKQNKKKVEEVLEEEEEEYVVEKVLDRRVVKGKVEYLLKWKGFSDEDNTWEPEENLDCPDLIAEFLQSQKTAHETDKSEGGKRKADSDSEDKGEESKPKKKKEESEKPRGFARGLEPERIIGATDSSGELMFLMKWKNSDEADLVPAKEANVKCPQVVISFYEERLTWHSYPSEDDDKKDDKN
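AlphaScreen: HP1-beta (50 nM) preformed 30 min with biotin-H3(1-18)K9me3 peptide (50 nM) in PBS pH 7.4, 0.01% Tween-20. Compound added for 30 min at RT, then streptavidin donor/nickel chelate acceptor beads (10 ug/mL) for 30 min.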
Hits are given with their value; . = inactive; ? = inconclusive; / = no result given; [ ] = remark or other dose. Calls come from the whole dose curve; as a rule, active = well fitted curve in the direction sought with a large enough effect; inconclusive = small, poorly fitted or top-dose-only effect, or another doubt; inactive = no such curve, though single readings can be large; an effect the other way counts as inactive or inconclusive.

SMILES | PLK1 PBD block | VDR inhibitor | BAZ2B block | JMJD2A Tudor | G9a block | HP1b chromo inh
COc1ccc(C(=O)N2CCN(C3CCC(c4ccccc4)CC3)CC2)cc1OC (stereo not drawn) | . | . | 50µM | 2.8µM | 3.2µM | .
O=C(CSc1nc(COc2ccccc2)nc2ccccc12)NC1CCCC1 | ? | . | . | . | . | .
CC1CCCC(C)N1/N=C/c1cccc(Br)c1 (stereo not drawn) | . | . | ? | . | . | .
Cc1ccc(CSc2c(C)cnc3c2c(=O)n(C)c(=O)n3C)cc1 | / | . | . | . | . | .
Cc1ccc(OCCCn2c(-c3ccc(Cl)cc3)nc3ccccc3c2=O)c(C)c1 | / | . | . | . | . | .
CC[C@H](C)[C@H](NC(=O)[C@H](N)Cc1ccc(O)cc1)C(=O)N[C@@H](CC(N)=O)C(=O)N[C@@H](CC(C)C)C(=O)N[C@H](C(=O)N[C@@H](C(=O)N[C@@H](CCCN=C(N)N)C(=O)N[C@@H](CCC(N)=O)C(=O)N[C@@H](CCCN=C(N)N)C(=O)N[C@H](Cc1ccc(O)cc1)C(N)=O)[C@@H](C)O)[C@@H](C)CC | / | . | / | / | / | /
Cc1cccc(NS(=O)(=O)c2cccs2)c1 | . | . | . | . | .[12.7 µM] | .
C/C(=N/NS(=O)(=O)c1ccc(C)cc1)c1c[nH]c2ccccc12 | . | . | . | . | 25.1µM | .
CCOC(=O)C1=C(C)N(c2ccc(C)cc2)C(=O)/C1=C\c1ccc(O)c(OC)c1 | . | ? | 44.7µM | 8.91µM | / | ?
COc1ccc(N2CCN(C(c3cccs3)C(C)NS(C)(=O)=O)CC2)cc1 (stereo not drawn) | . | . | / | . | 56.2µM | .
CCC(=O)N1CCCc2cc(S(=O)(=O)N3CCC(C(=O)NCc4ccc(F)cc4)CC3)ccc21 | / | . | . | 56µM | . | .
O=C(CCCN1C(=O)/C(=C/c2ccccc2Cl)SC1=S)N1CCOCC1 | . | . | 79µM | 22µM | . | .
CCOc1cccc(CN2CCC(n3nccc3NC(=O)CCCc3ccccc3)CC2)c1 | . | . | . | ? | / | .
Cc1ccc(S(=O)(=O)C(CNC(=O)C(=O)NCc2ccc(Cl)cc2)c2cccs2)cc1 (stereo not drawn) | / | . | . | . | . | .
COC(=O)c1ccc2c(=O)[nH]c(COC(=O)CCC(=O)c3ccc(Cl)cc3)nc2c1 | . | . | . | . | . | .
CCc1ccc(-n2c(SCC(=O)NC(C)CC)nc3n[nH]c(C)c3c2=N)cc1 (stereo not drawn) | / | . | . | . | . | .
CCC(CC)C(=O)Nc1ccc(OCc2cc(=O)n3c4c(sc3n2)CCCC4)cc1 | / | . | . | . | . | .
COc1ccc(OCC(=O)Sc2ccc(C)cc2)cc1 | 4.7µM | ? | . | . | . | .
COc1ccccc1/C=C\C=N\n1c(C2CCCCC2)n[nH]c1=S | ? | . | ? | . | .[0.0925 µM] | ?
Cc1cc(C)cc(NC(=O)Nc2ccc(N3CCCCC3)cc2)c1 | . | . | . | . | 8.91µM | .
CCCCn1c(N)c(N(CCOC)C(=O)c2ccc(N3CCCC3)c([N+](=O)[O-])c2)c(=O)[nH]c1=O | . | . | . | . | ? | .
CCOC(=O)C(C(=O)OCC)C(C(=O)OCC)N1CCOCC1 (stereo not drawn) | 23.8µM | 39.8µM | . | ? | 1.58µM | ?
S=C(N/N=C/c1ccc(Br)cc1)N1CCCCC1 | . | . | 7.94µM | ? | . | .
CCN(CC)c1ccc(S(=O)(=O)N2CCOCC2)cc1NC(=O)CSC(=S)N1CCCC1 | 13µM | . | . | ? | 7.9µM | .
Cc1ccc(NC(=O)c2ccco2)c(NC(=O)c2ccccc2)c1 | . | . | . | . | . | .
SMILES | PLK1 PBD block | VDR inhibitor | BAZ2B block | JMJD2A Tudor | G9a block | HP1b chromo inh
O=C(C=P(c1ccccc1)(c1ccccc1)c1ccccc1)c1ccccc1-c1ccccc1C(=O)C=P(c1ccccc1)(c1ccccc1)c1ccccc1 | ? | ? | / | 45µM | / | ?
COC(=O)c1cc(OC)c(OC)cc1NC(=O)c1ccc2c(c1)CCN2S(=O)(=O)c1ccccc1 | / | . | . | . | . | .
Cc1cccc(C)c1NC(=O)C1c2ccccc2OCC(=O)N1Cc1ccc2c(c1)OCO2 (stereo not drawn) | . | / | / | / | / | /
COc1ccc(-c2csc(Nc3cccnc3)n2)cc1 | . | . | . | . | . | .
CN1CCc2nc3sc(C(=O)NCc4ccccc4)c(N)c3cc2C1 | . | . | ? | . | 11µM | .
CCc1ccc(CN(C(=O)c2nc(SC)ncc2Cl)C2CCS(=O)(=O)C2)cc1 (stereo not drawn) | / | . | . | . | . | .
Cc1ccc(/C=C(/NC(=O)c2ccccc2)C(=O)NCCc2c[nH]c3ccccc23)o1 | . | . | ? | . | 45µM | .
O=C(O)c1ccccc1CSc1nc2ccccc2[nH]1 | . | . | . | . | 50µM | .
COc1ccc(OCCCN2CCCC(C)C2)cc1 (stereo not drawn) | . | . | . | . | 7.1µM | ?
Cc1ccc(OCc2nc(-c3ccc(C(=O)N4CCN(c5cc(Cl)ccc5C)CC4)cc3)oc2C)cc1 | / | . | . | . | . | .
NC(=O)C1CCN(c2nc(-c3ccc4c(c3)OCCO4)cs2)CC1 | / | . | ? | . | .[12.7 µM] | .
Cc1nc2sccn2c1-c1csc(NCc2ccccc2)n1 | ? | . | ? | 63.1µM | ? | ?
COc1ccccc1Nc1nc(N)nc(CSc2ncccn2)n1 | 27µM | . | . | ? | .[12.7 µM] | .
COc1ccccc1CNC(=O)c1ccc(-c2ccccc2)cc1 | . | . | . | . | 45µM | .
CCCCN(C(=O)Cn1nnc2ccccc21)C(C(=O)NCCOC)c1cccs1 (stereo not drawn) | . | . | . | . | . | .
COCCn1c(=O)sc2ccccc2c1=O | 2.99µM | 15.8µM | . | 14.1µM | . | .
COC1(OC)N=C(N)C2(C#N)C(c3ccc4c(c3)OCO4)C12C#N (stereo not drawn) | . | . | ? | . | 50.1µM | .
COc1ccc(S(=O)(=O)NC2CCCCC2)cc1-n1cnnn1 | 27µM | . | . | 79µM | . | .
COc1ccc(/C=C(\CC(=O)O)c2nc3ccccc3o2)cc1 | . | . | . | . | . | .
CCCN1CNc2c(c(=O)[nH]c(=S)n2CCC)C1 | / | . | / | . | / | .
O=C(CSc1nc2c(sc3ccccc32)c(=O)n1CCCN1CCCC1)NCC1CCCO1 (stereo not drawn) | . | . | . | . | 56µM | .
COc1ccc(OC)c(NC(=O)c2ccc(CSc3ncccn3)cc2)c1 | . | . | . | . | . | .
CCCn1c2ccc(F)cc2c2nnc(NN)nc21 | . | . | . | . | 50.1µM | .
c1ccc(C[C@H]2COc3c4ccccc4nn32)cc1 | . | / | / | / | / | /
CCCCCC(=O)Nc1cc(S(=O)(=O)N2CCOCC2)ccc1N1CCCCC1 | . | . | . | . | 50µM | .
COc1cccc(N2CCN(C(=O)c3ccc(CS(=O)c4ccc(Cl)cc4)o3)CC2)c1 (stereo not drawn) | . | . | ? | . | . | .
